The nature of this assay: viability loss in HEK293 kidney cells – cell-based, cherry-picks, set 5, cytotoxicity control, dose response (AID 1053117).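 Also: more negative means greater loss of ATP signal and more cytotoxicity.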

Measured potencies and affinities stand elsewhere. Calls of active or inactive are those of the source.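 The calls were made as follows: active = compounds lowering cell ATP signal with a fitted half-effect dose at most twice the top valid dose; inconclusive = flat curve with 30 to 70% signal loss, or bad fit; inactive = wrong direction, flat within 30%, or weaker than limit.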

With `C=C1C(=O)O[C@@H]2C[C@@H](C)[C@@H]3C=CC(=O)[C@@]3(C)[C@@H](O)[C@H]12`, the outcome was inactive.

The values above are taken from PubChem BioAssay AID1053117 (Broad Institute, 2014).
